Source: PubChem BioAssay AID2685 (National Center for Advancing Translational Sciences (NCATS), 2010)
Hit rate of the full screen: of about 320,000 compounds, about 2,100 (0.66%) were called active. Inconclusive results (about 53%) are left out. The call rests on the fitted dose curve; in most records, active means well fitted inhibition curve with a large enough effect in the signal ratio, with a control signal flat (not every such curve was filed as active); inconclusive means small, poorly fitted or top-dose-only effect, or effect the other way, or a change in a side signal; inactive means flat fitted curve, though single readings scatter; the % refers to the signal ratio. For the sample, actives were picked, then their nearest neighbours and some compounds at random.

Assay: qHTS Assay for Lipid Storage Modulators in Drosophila S3 Cells;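 on cell number change: cells counted by Cell Tracker Red CMTPX staining in the red channel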; on lipid storage change, negative = inhibition: on the % scale 0 is the no-effect control and ±100 the full control effect
Conditions: BODIPY lipid droplet fluorescence, 18-24 h, cells fed with added oleic acid; cell number change: measured here: cell count max response; series mostly up to 46.1 µM
Outline: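 Drosophila S3 cells loaded with oleic acid (400 uM, as added) and compounds at several concentrations; lipid droplets imaged by 488-nm laser-scanning cytometry, 500–530 nm intensity and object ratio to cell channel. Percent activity normalized to 20 uM Triacsin C.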
Potency means the concentration at half of the fitted maximal effect.

Row | SMILES | Potency | cell number change | outcome | lipid storage change, negative = inhibition
1 | COc1ccc(Cc2nnc(SCC(=O)Nc3cc(Cl)ccc3C)[nH]c2=O)cc1 | inactive | -4.71% |  | 
2 | C/C=C/COC(=O)C1=C(C)NC(=O)NC1c1ccc2c(c1)OCO2 (configuration not stated) | inactive | 9.12% |  | 
3 | Cc1ccc(C(NC(=O)C2CCCCC2)c2c(O)ccc3ccccc23)cc1 (configuration not stated) | 13 µM (active) | -26.6% |  | 
4 | CCc1ccc(Nc2cnn(C34CC5CC(CC(CC(=O)O)(C5)C3)C4)c(=O)c2Cl)cc1 | inactive | 8.4% |  | 
5 | N/C(=N\OC(=O)c1cccc2ccccc12)c1ccncc1 | inactive | 1.71% |  | 
6 | Cc1ccc2nc(/C(C#N)=C/c3cn[nH]c3-c3ccc(F)cc3)[nH]c2c1 | inactive | -24.5% |  | 
7 | Cc1cc(Cl)ccc1NC(=S)NCCc1ccc(Cl)cc1 | 16.4 µM (active) | -20.6% |  | 
8 | O=C(Nc1ccncc1)c1sc2ccccc2c1Cl | inactive | 17.8% |  | 
9 | NC(=O)Cn1nc([N+](=O)[O-])nc1Oc1ccc(Br)cc1 | inactive | -1.14% |  | 
10 | CS(=O)(=O)NCc1ccc(C(=O)NC2CCCCC2)cc1 | inactive |  |  | 
11 | CCC(C)Oc1nc2c(c(=O)n(C)c(=O)n2C)n1C (configuration not stated) | inactive | 14.8% |  | 
12 | CCN=C1S/C(=C/c2ccc(-c3ccc(F)cc3)o2)C(=O)N1CC | 18.4 µM (active) | 4.49% |  | 
13 | Cc1ccccc1NC(=O)C(=O)Nc1ccccc1C | inactive | 0.926% |  | 
14 | O=C(CCN1C(=O)/C(=C\c2ccco2)SC1=S)Nc1ccc(C(=O)O)c(O)c1 | inactive | 1.15% |  | 
15 | COc1ccc(-c2csc(NC(=O)c3cccc(N4C(=O)CCC4=O)c3)n2)cc1C | inactive | -26.1% |  | 
16 | COc1ccc(OC)c(CN2CCN(C(=O)c3ccc(S(=O)(=O)Nc4ccccc4F)cc3)CC2)c1 | 13 µM (active) | -20.6% |  | 
17 | Cc1ccc(OCCCCNC2CCCCC2)c(C)c1 | inactive |  |  | 
18 | Cc1ccc(C)c(N(CC(=O)NC2CCCCC2)C(=O)c2snc(C(N)=O)c2N)c1 | inactive | -26.2% |  | 
19 | CC(=O)NCCc1nc2ccccc2n1CCOc1ccccc1 | inactive | 18.1% |  | 
20 | Cc1cc2c(cc1S(=O)(=O)N(C)Cc1ccccc1)n(C)c(=O)c(=O)n2C | inactive | -28.5% |  | 
21 | CN(Cc1ccco1)c1ncnc2ccc(-c3ccc4c(c3)OCCO4)cc12 | inactive |  |  | 
22 | NC(=O)c1nsc(C(=O)N(CC(=O)NC2CCCCC2)Cc2ccc(F)cc2)c1N | inactive |  |  | 
23 | COC(=O)c1ccc(COC(=O)C2CC(O)CN2S(=O)(=O)c2ccc([N+](=O)[O-])cc2)cc1 (configuration not stated) | inactive | 2.24% |  | 
24 | COc1ccccc1NC(=O)N1C2CCCC1CC(NC(=O)c1ccccc1)C2 (configuration not stated) | inactive | 9.36% |  | 

Row | SMILES | Potency | cell number change | outcome | lipid storage change, negative = inhibition
25 | Cc1ccc2cc(CN(Cc3ccco3)C(=S)NCC3CCCO3)c(=O)[nH]c2c1 (configuration not stated) | inactive | 3.25% |  | 
26 | CC1Cc2ccccc2N1C(=O)CSc1nnc2c(n1)[nH]c1ccccc12 (configuration not stated) | inactive | 3.16% |  | 
27 | CC(CC(=O)N1CCN(c2ccccc2)CC1)S(=O)(=O)c1ccc2c(c1)NC(=O)CS2 (configuration not stated) | inactive | -1.91% |  | 
28 | CC(=O)c1cc(C(=O)Nc2ccc3ccccc3c2)c(C)o1 | inactive | 16% |  | 
29 | Cc1ccc(/C=C2\S/C(=N/S(=O)(=O)c3cccs3)NC2=O)cc1 | inactive | 3.91% |  | 
30 | O=C(CN1CCN(S(=O)(=O)c2ccccc2[N+](=O)[O-])CC1)Nc1ccc(N2CCOCC2)cc1 | inactive | 26.6% |  | 
31 | Cc1ccc(S(=O)(=O)CCN2CCN(c3ccccn3)CC2)cc1 | inactive | 3.2% |  | 
32 | CCN(c1ccccc1)S(=O)(=O)c1c[nH]c2ccc([N+](=O)[O-])cc12 | 5.8 µM (active) | -8.56% |  | 
33 | O=C(CN1CCN(C(=O)c2ccco2)CC1)Nc1cc(Cl)ccc1Cl | inactive | -13.1% |  | 
34 | CC(=O)c1c(C)n(CC(=O)NCc2ccc3c(c2)OCO3)c2ccccc12 | inactive |  |  | 
35 | CC(C)/C(=N/Nc1ccccc1[N+](=O)[O-])c1ccccc1 | 9.2 µM (active) | -12.6% |  | 
36 | Cc1cc(-n2c(C)cc(C(=O)COc3ccc([N+](=O)[O-])cc3)c2C)no1 |  | -1.97% |  | -9.66% [at 9.22 µM] (inactive)
37 | CCOc1ccc(S(=O)(=O)N2CCCC(C(=O)NCc3ccncc3)C2)cc1Cl (configuration not stated) | 1.03 µM (active) | 25.2% |  | 
38 | CN1CCN(C(=O)c2ccc(COc3cc(Cl)ccc3Cl)o2)CC1 | inactive | 0.87% |  | 
39 | O=C(COc1ccc(Cl)cc1)Nc1ccc(N2CCN(C(=O)c3ccco3)CC2)cc1 | inactive | -2.54% |  | 
40 | COc1ccc(/C(C)=N/NC(=S)NCCc2ccccc2)cc1 | inactive |  |  | 
41 | O=C(CSc1nc2c(c(=O)n1-c1ccc(F)cc1)SCC2)N1CCCC1 | inactive | -5.69% |  | 
42 | CCC(=O)N1CCN(c2ccccc2NC(=O)c2ccc([N+](=O)[O-])o2)CC1 | 10.3 µM (active) | -1.26% |  | 
43 | CCCN(CCC)C(=O)Cn1c(=O)n(CCCC(=O)NCc2ccco2)c(=O)c2sccc21 | inactive | 2.76% |  | 
44 | O=C1NC2c3ccccc3CC2O1 (configuration not stated) | inactive | 17.5% |  | 
45 | Cc1ccccc1Cn1c(C)nc2ccccc21 | 10.3 µM (active) | -15.1% |  | 
46 | O=C(COc1ccc(Br)cc1)NCCCn1ccnc1 | inactive | 9.25% |  | 
47 | CCOc1ccccc1N1CC(C(=O)N2CCOCC2)CC1=O (configuration not stated) | inactive | 13.3% |  | 
48 | COC(=O)c1ccc(COC(=O)Cc2n[nH]c(=O)c3ccccc23)cc1 | inactive |  |  | 

Row | SMILES | Potency | cell number change | outcome | lipid storage change, negative = inhibition
49 | Cc1ccc(NC(=O)CCNS(=O)(=O)c2ccc3[nH]c(=O)oc3c2)c(Cl)c1 | inactive | -2.47% |  | 
50 | CSC1=NNC(c2ccc(C(C)(C)C)cc2)=NN1 | inactive | 21% |  | 
51 | COc1cc(NC(=S)NCc2cccnc2)cc(OC)c1 | 5.8 µM (active) | -12.6% |  | 
52 | CCC(C)c1ccc(OCCN2CCCC2)cc1 (configuration not stated) | 23.1 µM (active) | 7.66% |  | 
53 | CS(=O)(=O)c1ccc(C(=O)Nc2cccc(-c3nc4ccccc4[nH]3)c2)cc1 | inactive | 3.88% |  | 
54 | CCN(CC)CC(=O)Nc1ccc(-c2nc3cc(NC(=O)CN(CC)CC)ccc3o2)cc1 | inactive | 0.429% |  | 
55 | CCN(CC(=O)Nc1ccccc1C(F)(F)F)C(=O)CSCc1ccc(C)cc1 | inactive | 3.04% |  | 
56 | CCC(C)(C)NC(=O)CN(C(=O)c1csnn1)c1cccc2c1CCCC2 | inactive | -10.5% |  | 
57 | Cc1ccc(Cn2nc(C)c(NC(=O)CCCn3nc([N+](=O)[O-])c(Cl)c3C)c2C)cc1 | 8.2 µM (active) | -28.1% |  | 
58 | Nn1c(SCC(=O)Nc2ccccc2)nnc1-c1cccnc1 | inactive |  |  | 
59 | Cc1ccc(-c2ccc(CCC(=O)O)n2Cc2ccco2)cc1 | inactive | 19.5% |  | 
60 | COc1cc(-n2nc(C)c3c2OC(N)=C(C#N)C3c2ccccc2)c(Cl)c(Br)c1O (configuration not stated) | inactive | -5.47% |  | 
61 | Cc1ccc(C(=O)N2CCC3(CC2)Oc2ccc(F)cc2C(=O)C32CC(c3ccccc3)=NO2)s1 (configuration not stated) | inactive | 11.1% |  | 
62 | CCC1=NN2C(=N)/C(=C/c3ccc(OS(=O)(=O)c4ccc(C)cc4)c(OC)c3)C(=O)N=C2S1 | inactive | 5% |  | 
63 | COc1ccc(NC(=O)c2cccc([N+](=O)[O-])c2)cc1 | inactive | 0.213% |  | 
64 | CCCCNC(=S)N/N=C/c1sccc1C | inactive | -1.93% |  | 
65 | O=C(COC(=O)c1ccc(Cl)cc1[N+](=O)[O-])NC(=O)c1ccccc1 | inactive | -11.4% |  | 
66 | Nc1cccc2c1C(=O)N(C(=O)/C=C/c1cccc(F)c1)C2=O | inactive | -23.5% |  | 
67 | COc1ccc(NC(=O)CC2C(=O)NC3CCCCC3N2C(=O)c2ccc(F)cc2)cc1 (configuration not stated) | inactive | 6.58% |  | 
68 | O=C(c1cc(COc2ccc(F)cc2Cl)on1)N1CCCC(OCc2cccnc2)C1 (configuration not stated) | inactive | -4.29% |  | 
69 | O=S(=O)(Nc1cccc(-n2cnnn2)c1)c1ccccc1C(F)(F)F | inactive | -11% |  | 
70 | O=C(c1cccc(C(=O)N2CCN(c3ccccc3)CC2)c1)N1CCN(c2ccccc2)CC1 | inactive | -3.1% |  | 
71 | O=C(Nc1cccc(C(=O)Nc2cccc(Br)c2)c1)c1ccccc1 | 5.8 µM (active) | 0.351% |  | 
72 | CCC(C)[C@@H](C(=O)N1CCNCC1)n1cc(CCCN=C(N)N)nn1 (some centres not stated) | inactive | -4.28% |  | 

Row | SMILES | Potency | cell number change | outcome | lipid storage change, negative = inhibition
73 | O=C(Nc1ccc2oc(-c3cccnc3)nc2c1)c1ccco1 | inactive | -3.59% |  | 
74 | CCOC(=O)C1=C(C)OC(N)=C(C#N)C1c1cccc(C)c1 (configuration not stated) | inactive | 26.4% |  | 
75 | Nc1nc(-c2ccccc2)c(-c2ccccc2)n1N | inactive |  |  | 
76 | CN1C(CC(=O)c2ccccc2)CCCC1CC(O)c1ccccc1 (configuration not stated) | 18.4 µM (active) | -3.64% |  | 
77 | O=C(Nc1ccc(S(=O)(=O)N2CCOCC2)cc1)c1cccc(Br)c1 | inactive | -4.91% |  | 
78 | CN(C(=O)c1ccccc1Cl)c1ccccc1 | inactive |  |  | 
79 | Cc1nc([N+](=O)[O-])c(C(=O)OCc2cccc(Br)c2)n1C | inactive | -13.6% |  | 
80 | CCC(=O)Nc1ccc(NC(=O)c2ccco2)c(OC)c1 | inactive | 16% |  | 
81 | CCCCCC(=O)Nc1nc(C)c(-c2csc(Nc3ccc(Cl)cc3)n2)s1 | inactive | -19% |  | 
82 | COc1cc2c(cc1OC)CN(c1ccc3ccccc3n1)CC2 | 14.6 µM (active) | -10.9% |  | 
83 | COc1cc(S(=O)(=O)N(C)C)ccc1F | inactive | -10.1% |  | 
84 | CCOc1ccc(-n2c(SCC(=O)NCc3ccco3)nnc2-c2c[nH]c3ccccc23)cc1 | inactive |  |  | 
85 | Cc1ccccc1OCC(=O)OCC(=O)NC1CCCCCC1 |  | -24.2% | inactive [at 0.0737 µM] | 
86 | Cc1ccc(OCC(=O)N2CCCC(CO)(CCOc3ccccc3)C2)cc1 (configuration not stated) | 14.6 µM (active) | 13.9% |  | 
87 | CCOc1cc(-c2sc(Nc3ccccc3)n[n+]2-c2ccc(F)cc2)ccc1OC | inactive | 8.68% |  | 
88 | COc1ccc(C(=O)C(C)OC(=O)c2cccc(S(=O)(=O)Nc3cc(Cl)c(OC)cc3OC)c2)cc1 (configuration not stated) | inactive | -7.94% |  | 
89 | O=C(NCCN1CCCC1)C1CCN(S(=O)(=O)N2CCC3(CC2)OCCO3)CC1 | 29.1 µM (active) | -14.5% |  | 
90 | CNCc1ccccc1OCC(=O)Nc1ccccc1 | inactive | -38.8% |  | 
91 | Cc1csc(NC(=O)CSc2[nH]c(=O)ncc2C)n1 | inactive |  |  | 
92 | CSc1cccc(NC(=O)CCCn2c(=O)c3cccn3c3cccnc32)c1 | 18.4 µM (active) | -18.8% |  | 
93 | CC(=O)Nc1cc(NC(C)=O)cc(C(=O)OCC(=O)N2CC(C)OC(C)C2)c1 (configuration not stated) | 25.9 µM (active) | -18.5% |  | 
94 | CN1CCN(NC(=O)Nc2cc(Cl)cc(Cl)c2)CC1 | 4.61 µM (active) |  |  | 
95 | O=C(NC1CCCC1)C1CCCN1C(=O)Oc1ccccc1 (configuration not stated) | inactive | -16.7% |  | 
